Results from the supplement of paper PMC6992640.
Structures can show the parent of a compound that is named as a salt.

Each compound was assayed on UCD52 (cells of a triple-negative basal-like breast cancer xenograft) (assay: cell viability of combination (% of vehicle); higher = less cytotoxic). Details: 1 µM; 72 h; partner dose: 10 nM.
Description: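 PDX cells were treated for 72 h with each drug at 1 µM plus afatinib (10 nM; 1 µM for WHIM30). Luciferase viability is expressed as percent of vehicle.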

Row | Structure (SMILES) | cell viability of combination
1 | CC(C)(C)c1ccc(C(O)CCCN2CCC(C(O)(c3ccccc3)c3ccccc3)CC2)cc1 (stereo not given) [Terfenadine] + CN(C)C/C=C/C(=O)Nc1cc2c(Nc3ccc(F)c(Cl)c3)ncnc2cc1O[C@H]1CCOC1 [Afatinib] | 59.1
2 | CC[C@@]1(O)C(=O)OCc2c1cc1n(c2=O)Cc2cc3c(CN(C)C)c(O)ccc3nc2-1 [Topotecan] + CN(C)C/C=C/C(=O)Nc1cc2c(Nc3ccc(F)c(Cl)c3)ncnc2cc1O[C@H]1CCOC1 [Afatinib] | 76.4
3 | CCOC(=O)C1=C(COCCN)NC(C)=C(C(=O)OC)C1c1ccccc1Cl.O=S(=O)(O)c1ccccc1 (stereo not given) [Amlodipine Besylate] + CN(C)C/C=C/C(=O)Nc1cc2c(Nc3ccc(F)c(Cl)c3)ncnc2cc1O[C@H]1CCOC1 [Afatinib] | 83.6
4 | COc1cccc2c1C(=O)c1c(O)c3c(c(O)c1C2=O)CC(O)(C(=O)CO)CC3OC1CC(N)C(O)C(C)O1 (stereo not given) [Doxorubicin] + CN(C)C/C=C/C(=O)Nc1cc2c(Nc3ccc(F)c(Cl)c3)ncnc2cc1O[C@H]1CCOC1 [Afatinib] | 28.5
5 | CO[C@H]1C[C@@H]2CC[C@@H](C)[C@@](O)(O2)C(=O)C(=O)N2CCCC[C@H]2C(=O)O[C@H]([C@H](C)C[C@@H]2CC[C@@H](OC(=O)C(C)(CO)CO)[C@H](OC)C2)CC(=O)[C@H](C)/C=C(\C)[C@@H](O)[C@@H](OC)C(=O)[C@H](C)C[C@H](C)/C=C/C=C/C=C/1C [Temsirolimus] + CN(C)C/C=C/C(=O)Nc1cc2c(Nc3ccc(F)c(Cl)c3)ncnc2cc1O[C@H]1CCOC1 [Afatinib] | 40.4
6 | CCOc1nc2cccc(C(=O)OC(C)OC(=O)OC3CCCCC3)c2n1Cc1ccc(-c2ccccc2-c2nn[nH]n2)cc1 (stereo not given) [Candesartan Cilexetil] + CN(C)C/C=C/C(=O)Nc1cc2c(Nc3ccc(F)c(Cl)c3)ncnc2cc1O[C@H]1CCOC1 [Afatinib] | 74.5
7 | CC1CC(=O)NN=C1c1ccc(NN=C(C#N)C#N)cc1 (stereo not given) [Levosimendan] + CN(C)C/C=C/C(=O)Nc1cc2c(Nc3ccc(F)c(Cl)c3)ncnc2cc1O[C@H]1CCOC1 [Afatinib] | 75
8 | Br.Cc1ccc(Sc2ccccc2N2CCNCC2)c(C)c1 + CN(C)C/C=C/C(=O)Nc1cc2c(Nc3ccc(F)c(Cl)c3)ncnc2cc1O[C@H]1CCOC1 [Afatinib] | 55.4
9 | CNC1CCC(c2ccc(Cl)c(Cl)c2)c2ccccc21.Cl (stereo not given) [Sertraline HCl] + CN(C)C/C=C/C(=O)Nc1cc2c(Nc3ccc(F)c(Cl)c3)ncnc2cc1O[C@H]1CCOC1 [Afatinib] | 56.4
10 | CCCCCCCCCCCCCCCCOP(=O)([O-])OCC[N+](C)(C)C [Miltefosine] + CN(C)C/C=C/C(=O)Nc1cc2c(Nc3ccc(F)c(Cl)c3)ncnc2cc1O[C@H]1CCOC1 [Afatinib] | 69.5
11 | CCCCc1oc2ccccc2c1C(=O)c1cc(I)c(OCCN(CC)CC)c(I)c1.Cl [Amiodarone HCl] + CN(C)C/C=C/C(=O)Nc1cc2c(Nc3ccc(F)c(Cl)c3)ncnc2cc1O[C@H]1CCOC1 [Afatinib] | 66.3
12 | COc1cc(Nc2c(C#N)cnc3cc(OCCCN4CCN(C)CC4)c(OC)cc23)c(Cl)cc1Cl [Bosutinib (SKI-606)] + CN(C)C/C=C/C(=O)Nc1cc2c(Nc3ccc(F)c(Cl)c3)ncnc2cc1O[C@H]1CCOC1 [Afatinib] | 25.9
13 | Cc1cccc(CN2CCN(C(c3ccccc3)c3ccc(Cl)cc3)CC2)c1.Cl.Cl (stereo not given) [Meclizine 2HCl] + CN(C)C/C=C/C(=O)Nc1cc2c(Nc3ccc(F)c(Cl)c3)ncnc2cc1O[C@H]1CCOC1 [Afatinib] | 68.6
14 | C1=C\COCc2cc(ccc2OCCN2CCCC2)Nc2nccc(n2)-c2cccc(c2)COC/1 [Pacritinib] + CN(C)C/C=C/C(=O)Nc1cc2c(Nc3ccc(F)c(Cl)c3)ncnc2cc1O[C@H]1CCOC1 [Afatinib] | 47.9
15 | CCC(=C(c1ccccc1)c1ccc(OCCN(C)C)cc1)c1ccccc1.O=C(O)CC(O)(CC(=O)O)C(=O)O [Tamoxifen Citrate] + CN(C)C/C=C/C(=O)Nc1cc2c(Nc3ccc(F)c(Cl)c3)ncnc2cc1O[C@H]1CCOC1 [Afatinib] | 69.5
16 | COc1cc2nccc(Oc3ccc(NC(=O)NC4CC4)c(Cl)c3)c2cc1C(N)=O [Lenvatinib (E7080)] + CN(C)C/C=C/C(=O)Nc1cc2c(Nc3ccc(F)c(Cl)c3)ncnc2cc1O[C@H]1CCOC1 [Afatinib] | 39.8
17 | Nc1ccc2cc3ccc([NH3+])cc3nc2c1.Nc1ccc2cc3ccc([NH3+])cc3nc2c1.O=S(=O)([O-])[O-] [Proflavine Hemisulfate] + CN(C)C/C=C/C(=O)Nc1cc2c(Nc3ccc(F)c(Cl)c3)ncnc2cc1O[C@H]1CCOC1 [Afatinib] | 116
18 | COc1ccc2c(O[C@H]3CC4C(=O)N(C)CCCC/C=C\[C@H]5C[C@@]5(C(=O)NS(=O)(=O)C5CC5)NC(=O)[C@@H]4C3)cc(-c3nc(C(C)C)cs3)nc2c1C (stereo not given in full) [Simeprevir] + CN(C)C/C=C/C(=O)Nc1cc2c(Nc3ccc(F)c(Cl)c3)ncnc2cc1O[C@H]1CCOC1 [Afatinib] | 64.5
19 | O=C(O)CO.[NH2-].[NH2-].[Pt+2] [Nedaplatin] + CN(C)C/C=C/C(=O)Nc1cc2c(Nc3ccc(F)c(Cl)c3)ncnc2cc1O[C@H]1CCOC1 [Afatinib] | 82.6
20 | COc1nc2ccc(Br)cc2cc1[C@@H](c1ccccc1)[C@@](O)(CCN(C)C)c1cccc2ccccc12 [Bedaquiline fumarate] + CN(C)C/C=C/C(=O)Nc1cc2c(Nc3ccc(F)c(Cl)c3)ncnc2cc1O[C@H]1CCOC1 [Afatinib] | 91.2

Row | Structure (SMILES) | cell viability of combination
21 | COC(=O)C1=C(C)NC(C)=C(C(=O)OCCN(C)Cc2ccccc2)C1c1cccc([N+](=O)[O-])c1.Cl (stereo not given) [Nicardipine HCl] + CN(C)C/C=C/C(=O)Nc1cc2c(Nc3ccc(F)c(Cl)c3)ncnc2cc1O[C@H]1CCOC1 [Afatinib] | 69.6
22 | CN1CCC(COc2cnc(-c3cccc(Cn4nc(-c5cccc(C#N)c5)ccc4=O)c3)nc2)CC1 + CN(C)C/C=C/C(=O)Nc1cc2c(Nc3ccc(F)c(Cl)c3)ncnc2cc1O[C@H]1CCOC1 [Afatinib] | 60.5
23 | Oc1c(Cl)cc(Cl)c2cccnc12 [Chloroxine] + CN(C)C/C=C/C(=O)Nc1cc2c(Nc3ccc(F)c(Cl)c3)ncnc2cc1O[C@H]1CCOC1 [Afatinib] | 75.4
24 | CC(O)C(=O)O.CCOc1ccc2nc3cc(N)ccc3c(N)c2c1.O [Ethacridine lactate monohydrate] + CN(C)C/C=C/C(=O)Nc1cc2c(Nc3ccc(F)c(Cl)c3)ncnc2cc1O[C@H]1CCOC1 [Afatinib] | 70.5
25 | COc1cccc2c1C(=O)c1c(O)c3c(c(O)c1C2=O)CC(O)(C(=O)CO)CC3OC1CC(N)C(O)C(C)O1.Cl (stereo not given) [Doxorubicin (Adriamycin) HCl] + CN(C)C/C=C/C(=O)Nc1cc2c(Nc3ccc(F)c(Cl)c3)ncnc2cc1O[C@H]1CCOC1 [Afatinib] | 40.9
26 | CO[C@@]12[C@H](COC(N)=O)C3=C(C(=O)C(C)=C(N)C3=O)N1C[C@@H]1N[C@@H]12 [Mitomycin C] + CN(C)C/C=C/C(=O)Nc1cc2c(Nc3ccc(F)c(Cl)c3)ncnc2cc1O[C@H]1CCOC1 [Afatinib] | 58.4
27 | CSc1ccc2c(c1)N(CCC1CCCCN1C)c1ccccc1S2.Cl (stereo not given) [Thioridazine HCl] + CN(C)C/C=C/C(=O)Nc1cc2c(Nc3ccc(F)c(Cl)c3)ncnc2cc1O[C@H]1CCOC1 [Afatinib] | 58.1
28 | CCN1CCN(Cc2ccc(Nc3ncc(F)c(-c4cc(F)c5nc(C)n(C(C)C)c5c4)n3)nc2)CC1.CS(=O)(=O)O + CN(C)C/C=C/C(=O)Nc1cc2c(Nc3ccc(F)c(Cl)c3)ncnc2cc1O[C@H]1CCOC1 [Afatinib] | 40.5
29 | COc1cc2nccc(Oc3ccc(NC(=O)Nc4cc(C)on4)c(Cl)c3)c2cc1OC [Tivozanib (AV-951)] + CN(C)C/C=C/C(=O)Nc1cc2c(Nc3ccc(F)c(Cl)c3)ncnc2cc1O[C@H]1CCOC1 [Afatinib] | 40.2
30 | CC(C)CC(NC(=O)C(NC(=O)c1cccc(-c2ccccc2)n1)C(C)O)B(O)O (stereo not given) + CN(C)C/C=C/C(=O)Nc1cc2c(Nc3ccc(F)c(Cl)c3)ncnc2cc1O[C@H]1CCOC1 [Afatinib] | 18.9
31 | Clc1ccc(CSC(Cn2ccnc2)c2ccc(Cl)cc2Cl)cc1.O=[N+]([O-])O (stereo not given) [Sulconazole Nitrate] + CN(C)C/C=C/C(=O)Nc1cc2c(Nc3ccc(F)c(Cl)c3)ncnc2cc1O[C@H]1CCOC1 [Afatinib] | 74.1
32 | CN(C)CC=CC(=O)Nc1cc2c(Nc3ccc(F)c(Cl)c3)ncnc2cc1OC1CCOC1 (stereo not given) [Afatinib (BIBW2992)] + CN(C)C/C=C/C(=O)Nc1cc2c(Nc3ccc(F)c(Cl)c3)ncnc2cc1O[C@H]1CCOC1 [Afatinib] | 21.3
33 | CC1(COc2ccc3c(c2)ncn3-c2ccc3cccc(N4CCC(N)CC4)c3n2)COC1 + CN(C)C/C=C/C(=O)Nc1cc2c(Nc3ccc(F)c(Cl)c3)ncnc2cc1O[C@H]1CCOC1 [Afatinib] | 108
34 | CN(C)CCOc1ccc(C(=C(CCCl)c2ccccc2)c2ccccc2)cc1.O=C(O)CC(O)(CC(=O)O)C(=O)O [Toremifene Citrate] + CN(C)C/C=C/C(=O)Nc1cc2c(Nc3ccc(F)c(Cl)c3)ncnc2cc1O[C@H]1CCOC1 [Afatinib] | 77.4
35 | Cc1cc(Nc2ncc(Cl)c(Nc3ccccc3S(=O)(=O)C(C)C)n2)c(OC(C)C)cc1C1CCNCC1 + CN(C)C/C=C/C(=O)Nc1cc2c(Nc3ccc(F)c(Cl)c3)ncnc2cc1O[C@H]1CCOC1 [Afatinib] | 28.7
36 | CC1(C)CCC(c2ccc(Cl)cc2)=C(CN2CCN(c3ccc(C(=O)NS(=O)(=O)c4ccc(NC(CCN5CCOCC5)CSc5ccccc5)c(S(=O)(=O)C(F)(F)F)c4)cc3)CC2)C1 (stereo not given) [ABT-263 (Navitoclax)] + CN(C)C/C=C/C(=O)Nc1cc2c(Nc3ccc(F)c(Cl)c3)ncnc2cc1O[C@H]1CCOC1 [Afatinib] | 38
37 | Cl.OC(c1cc(C(F)(F)F)nc2c(C(F)(F)F)cccc12)C1CCCCN1 (stereo not given) [Mefloquine hydrochloride] + CN(C)C/C=C/C(=O)Nc1cc2c(Nc3ccc(F)c(Cl)c3)ncnc2cc1O[C@H]1CCOC1 [Afatinib] | 50.3
38 | CO[C@H]1/C=C/O[C@@]2(C)Oc3c(C)c(O)c4c(O)c(c(/C=N/N5CCN(C6CCCC6)CC5)c(O)c4c3C2=O)NC(=O)/C(C)=C\C=C\[C@H](C)[C@H](O)[C@@H](C)[C@@H](O)[C@@H](C)[C@H](OC(C)=O)[C@@H]1C [Rifapentine] + CN(C)C/C=C/C(=O)Nc1cc2c(Nc3ccc(F)c(Cl)c3)ncnc2cc1O[C@H]1CCOC1 [Afatinib] | 72.2
39 | COc1ccccc1OCCNCC(O)COc1cccc2[nH]c3ccccc3c12 (stereo not given) [Carvedilol] + CN(C)C/C=C/C(=O)Nc1cc2c(Nc3ccc(F)c(Cl)c3)ncnc2cc1O[C@H]1CCOC1 [Afatinib] | 59.2
40 | Cl.Clc1ccccc1CN1CCc2sccc2C1 [Ticlopidine HCl] + CN(C)C/C=C/C(=O)Nc1cc2c(Nc3ccc(F)c(Cl)c3)ncnc2cc1O[C@H]1CCOC1 [Afatinib] | 75.9
